From PubChem BioAssay (Tox21)
Calls of active or inactive are those of the source. Entries that show only a call come without a potency. Unless noted, calls come from the whole dose curve; as a rule, active = well fitted curve in the direction sought with a large enough effect in the repeat runs; inconclusive = weak or mixed curves; inactive = no such curve, though single readings can be large; an effect the other way counts as inactive or inconclusive.

Columns and labels:
[1] = qHTS assay to test for compound auto fluorescence at 535 nm (green) in HEK293 cells (AID 720680)
[2] = qHTS assay to test for compound auto fluorescence at 460 nm (blue) in HEK293 cell free culture (AID 720681)
In short: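 Test compounds were pinned into cell-free culture medium (DMEM with 10% FBS) and fluorescence was read directly at Ex/Em 405/460 nm. Signals were expressed as fluorescence equivalents of triamterene, with DMSO vehicle as control.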

[3] = qHTS assay to test for compound auto fluorescence at 535 nm (green) in HEK293 cell free culture (AID 720682)
In short: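 Green-channel intensity (Ex/Em 485/535 nm) was recorded from compound-treated wells containing only DMEM with 10% FBS. Fluorescein provided the equivalency standard.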

[4] = qHTS assay to test for compound auto fluorescence at 590 nm (red) in HEK293 cell free culture (AID 720683)
In short: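 Tox21 10K library compounds were pinned into cell-free DMEM with 10% FBS and fluorescence was read at excitation 540 nm. Activity is expressed as Rose Bengal sodium equivalency.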

[5] = qHTS assay to test for compound auto fluorescence at 590 nm (red) in HepG2 cell free culture (AID 720684)
In short: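 Readout: intrinsic compound fluorescence at 590 nm emission after 540 nm excitation, scaled to Rose Bengal sodium. Matrix was cell-free MEM with 10% FBS; DMSO vehicle wells served as control.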

[6] = qHTS assay to test for compound auto fluorescence at 460 nm (blue) in HepG2 cell free culture (AID 720685)
In short: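 Cell-free plates of MEM plus 10% FBS received 23 nL compound or DMSO vehicle; blue-channel (405/460 nm) intensity scored against triamterene as reference fluorophore.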

[7] = qHTS assay to test for compound auto fluorescence at 535 nm (green) in HepG2 cell free culture (AID 720686)
[8] = qHTS assay to test for compound auto fluorescence at 460 nm (blue) in HepG2 cells (AID 720687)
In short: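 Cells (2,000/well in MEM with 10% FBS) attached overnight at 37 C, then were exposed to compound or DMSO for 1 hr at 37 C, 5% CO2. Fluorescence read at Ex/Em 405/460 nm, expressed as triamterene-equivalent signal.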

[9] = target: Glucocorticoid receptor (Homo sapiens) (UniProt P04150); assay: qHTS assay to identify small molecule agonists of the glucocorticoid receptor (GR) signaling pathway (AID 720691; active = well fitted activation curve with a large enough effect in the signal ratio in the repeat runs, not every such curve was filed as active; inconclusive = weak or mixed curves, or effect the other way; inactive = no such curve, though single readings can be large or run the other way; the % refers to the signal ratio; note: potency is the fitted concentration of half-maximal effect); details: GR-bla HeLa, beta-lactamase reporter ratio, 18 h; activation: at 62.4 µM (top of the series)
Sequence of Glucocorticoid receptor (Homo sapiens) (P04150 whole entry, looked up): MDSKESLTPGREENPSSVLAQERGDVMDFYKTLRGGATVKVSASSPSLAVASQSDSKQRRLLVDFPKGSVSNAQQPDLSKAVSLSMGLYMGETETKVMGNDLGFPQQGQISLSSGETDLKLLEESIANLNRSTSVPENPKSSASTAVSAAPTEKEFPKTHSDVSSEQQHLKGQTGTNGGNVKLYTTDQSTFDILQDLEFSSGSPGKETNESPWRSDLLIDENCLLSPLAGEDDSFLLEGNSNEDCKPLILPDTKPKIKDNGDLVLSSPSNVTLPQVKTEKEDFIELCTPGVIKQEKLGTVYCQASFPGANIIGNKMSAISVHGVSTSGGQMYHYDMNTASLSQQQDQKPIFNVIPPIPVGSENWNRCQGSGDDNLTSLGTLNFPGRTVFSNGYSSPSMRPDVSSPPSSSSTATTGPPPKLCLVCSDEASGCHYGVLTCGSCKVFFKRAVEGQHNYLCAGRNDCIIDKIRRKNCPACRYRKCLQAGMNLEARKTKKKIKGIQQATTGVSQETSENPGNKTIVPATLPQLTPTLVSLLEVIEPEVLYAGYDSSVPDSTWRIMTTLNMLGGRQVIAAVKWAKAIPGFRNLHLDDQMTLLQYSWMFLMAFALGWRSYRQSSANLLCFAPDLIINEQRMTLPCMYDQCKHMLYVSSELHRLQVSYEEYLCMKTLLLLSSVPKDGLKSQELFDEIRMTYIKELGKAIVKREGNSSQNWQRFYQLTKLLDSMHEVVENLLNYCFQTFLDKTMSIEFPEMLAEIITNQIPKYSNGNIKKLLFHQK
In short: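 Agonist-mode qHTS in HeLa cells stably expressing a glucocorticoid-response-element beta-lactamase reporter. Fluorescence intensity read with FRET substrate (2 h, room temperature) after 18 h compound treatment at 37 C.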

[10] = qHTS assay to identify small molecule antagonists of the glucocorticoid receptor (GR) signaling pathway - cell viability counter screen (AID 720693); note: nearly all actives have a fitted effect of over 55% in size
[11] = qHTS assay for identifying genotoxic compounds that show differential cytotoxicity against isogenic chicken DT40 cell lines with known DNA damage response pathways - Rev3 mutant cell line (AID 743014); note: nearly all actives have a fitted effect of over 55% in size; note: potency is the fitted concentration of half-maximal effect
[12] = qHTS assay for identifying genotoxic compounds that show differential cytotoxicity against isogenic chicken DT40 cell lines with known DNA damage response pathways - Rad54/Ku70 mutant cell line (AID 743015); note: nearly all actives have a fitted effect of over 60% in size; note: potency is the fitted concentration of half-maximal effect
[13] = qHTS assay to identify small molecule antagonists of the androgen receptor (AR) signaling pathway - cell viability counter screen (AID 743033; note: nearly all actives have a fitted effect of over 45% in size)
[14] = qHTS assay to identify small molecule antagonists of the androgen receptor (AR) signaling pathway using the MDA cell line - cell viability counter screen (AID 743041; note: nearly all actives have a fitted effect of over 45% in size)
In short: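 qHTS viability read-out; MDA-kb2 AR-luc; R1881-stimulated; 16 h exposure at 37C, 0% CO2; CellTiter-Fluor, 30 min; fluorescence intensity.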

[15] = qHTS assay for identifying genotoxic compounds that show differential cytotoxicity against isogenic chicken DT40 cell lines with known DNA damage response pathways - wild type cell line (AID 743012); note: nearly all actives have a fitted effect of over 60% in size; note: potency is the fitted concentration of half-maximal effect
In short: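 Viability by ATP luminescence (CellTiter-Glo, 30 min RT) after 40 h compound treatment at 37 C/5% CO2, using 300 parental DNA repair-proficient DT40 cells per well.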

[16] = target: Androgen receptor (Homo sapiens) (UniProt P10275); assay: qHTS assay to identify small molecule antagonists of the androgen receptor (AR) signaling pathway (AID 743035; active = well fitted inhibition curve with a large enough effect in the signal ratio in the repeat runs, not every such curve was filed as active; inconclusive = weak or mixed curves, or effect the other way; inactive = no such curve, though single readings can be large or run the other way; the % refers to the signal ratio; note: potency is the fitted concentration of half-maximal effect)
Sequence of Androgen receptor (Homo sapiens) (P10275 whole entry, looked up): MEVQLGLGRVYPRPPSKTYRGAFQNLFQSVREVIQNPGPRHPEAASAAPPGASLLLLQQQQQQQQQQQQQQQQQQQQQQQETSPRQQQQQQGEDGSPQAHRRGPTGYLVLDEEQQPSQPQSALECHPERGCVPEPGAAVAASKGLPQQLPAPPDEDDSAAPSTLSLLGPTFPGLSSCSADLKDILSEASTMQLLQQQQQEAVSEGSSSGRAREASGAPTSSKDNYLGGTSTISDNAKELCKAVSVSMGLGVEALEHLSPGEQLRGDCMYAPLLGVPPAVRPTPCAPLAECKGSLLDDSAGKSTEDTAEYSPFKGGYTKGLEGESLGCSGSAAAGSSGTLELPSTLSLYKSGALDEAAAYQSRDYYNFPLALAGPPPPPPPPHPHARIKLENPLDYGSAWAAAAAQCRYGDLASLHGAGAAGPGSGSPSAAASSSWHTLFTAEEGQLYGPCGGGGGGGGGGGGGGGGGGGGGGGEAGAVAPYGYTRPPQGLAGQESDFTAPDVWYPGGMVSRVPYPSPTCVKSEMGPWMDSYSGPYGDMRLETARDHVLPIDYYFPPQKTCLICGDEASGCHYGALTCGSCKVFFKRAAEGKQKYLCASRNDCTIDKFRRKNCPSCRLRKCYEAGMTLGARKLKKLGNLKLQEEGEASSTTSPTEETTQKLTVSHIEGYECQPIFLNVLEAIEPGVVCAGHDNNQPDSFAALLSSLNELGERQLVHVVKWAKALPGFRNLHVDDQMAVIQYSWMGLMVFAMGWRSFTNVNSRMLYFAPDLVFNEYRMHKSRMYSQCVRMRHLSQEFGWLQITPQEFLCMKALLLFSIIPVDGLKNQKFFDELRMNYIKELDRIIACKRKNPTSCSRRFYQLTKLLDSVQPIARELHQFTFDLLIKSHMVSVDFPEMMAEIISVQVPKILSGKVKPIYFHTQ
In short: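 Antagonist mode: AR-bla HEK293 cells co-treated with test compounds and agonist R1881 for 16 h at 37C, 5% CO2. Beta-lactamase activity read as FRET fluorescence after 2 h room-temperature substrate loading.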

[17] = target: Androgen receptor (Homo sapiens) (UniProt P10275); assay: qHTS assay to identify small molecule agonists of the androgen receptor (AR) signaling pathway (AID 743036; active = well fitted activation curve with a large enough effect in the signal ratio in the repeat runs, with a control signal flat, not every such curve was filed as active; inconclusive = weak or mixed curves, or effect the other way; inactive = no such curve, though single readings can be large or run the other way; the % refers to the signal ratio; note: potency is the fitted concentration of half-maximal effect)
In short: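 Cell-based FRET reporter assay: HEK293 line with a UAS-beta-lactamase construct, compounds added in DMSO, 16 h exposure at 37C, then 2 h substrate step at room temperature and fluorescence intensity read.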

[18] = target: Androgen receptor (Homo sapiens) (UniProt P10275); assay: qHTS assay to identify small molecule agonists of the androgen receptor (AR) signaling pathway using the MDA cell line (AID 743040; note: nearly all actives have a fitted effect of over 20% in size; note: potency is the fitted concentration of half-maximal effect)
In short: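 Agonist activity is measured as luciferase luminescence in human MDA-kb2 cells whose MMTV reporter responds to both AR and GR. Compounds in DMSO incubate 16 h at 37C, 0% CO2, and ONE-Glo is read after 30 min.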

[19] = target: Androgen receptor (Homo sapiens) (UniProt P10275); assay: qHTS assay to identify small molecule antagonists of the androgen receptor (AR) signaling pathway using the MDA cell line (AID 743042; note: nearly all actives have a fitted effect of over 55% in size)
In short: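 MDA-kb2 cells (human breast carcinoma, stably carrying an MMTV-luciferase reporter responsive to AR and GR) were plated at 3,000 cells/well and preincubated 5 hr at 37C, then given compound plus R1881 agonist for 16 h. ONE-Glo luminescence was read.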

Row | Compound | Potency [1] | Potency [2] | Potency [3] | Potency [4] | Potency [5] | outcome [6] | Potency [7] | outcome [8] | Potency [9] | Potency [10] | Potency [11] | Potency [12] | Potency [13] | Potency [14] | Potency [15] | Potency [16] | Potency [17] | Potency [18] | Potency [19]
1 | CCCCC(C)(O)C/C=C/[C@H]1[C@H](O)CC(=O)[C@@H]1CCCCCCC(=O)OC (stereo not given in full) | inactive | inactive | inactive | inactive | inactive | inactive | inactive | inactive | inactive | inactive | 1680 nM (active) | 1190 nM (active) | inactive | inactive |  |  |  |  | 
2 | C[C@]12CCC(=O)C=C1CC[C@@H]1[C@@H]2[C@@H](O)C[C@@]2(C)[C@H]1CC[C@]2(O)C(=O)COP(=O)(O)O | inactive | inactive | inactive | inactive | inactive | inactive | inactive | inactive | 674 nM [inconclusive] (active) | inactive |  | inactive | inactive | inactive | inactive |  |  |  | 
3 | CC(=O)O[C@]1(C(C)=O)CC[C@H]2[C@@H]3CCC4=CC(=O)CC[C@]4(C)[C@@]3(F)[C@@H](O)C[C@@]21C | inactive | inactive | inactive | inactive | inactive | inactive | inactive | inactive | 37.9 nM (active) | inactive |  | inactive | inactive | inactive | inactive | 8490 nM (active) | inactive | 53.1 nM (active) | inactive
4 | C[Se]CCC(N)C(=O)O (stereo not given) | inactive | inactive | inactive | inactive | inactive | inactive | inactive | inactive | inactive | inactive | inactive | inactive | inactive |  |  |  |  |  | 
5 | CC1=C(/C=C/C(C)=C/C=C/C(C)=C/C=C/C=C(C)/C=C/C=C(C)/C=C/C2=C(C)C(=O)CCC2(C)C)C(C)(C)CCC1=O | inactive | inactive | inactive | inactive | inactive | inactive | inactive | inactive | inactive | inactive | inactive | inactive | inactive | inactive |  |  |  |  | 
6 | CC(/C=C/C=C(\C)C(=O)O[C@@H]1O[C@H](CO[C@@H]2O[C@H](CO)[C@@H](O)[C@H](O)[C@H]2O)[C@@H](O)[C@H](O)[C@H]1O)=C\C=C\C=C(C)\C=C\C=C(/C)C(=O)O[C@@H]1O[C@H](CO[C@@H]2O[C@H](CO)[C@@H](O)[C@H](O)[C@H]2O)[C@@H](O)[C@H](O)[C@H]1O | inactive | inactive | inactive | inactive | inactive | inactive | inactive | inactive | inactive | inactive |  | inactive | inactive | inactive | inactive |  |  |  | 
7 | CC[C@H]1NC(=O)[C@@H](NC(=O)c2ncccc2O)[C@@H](C)OC(=O)[C@H](c2ccccc2)NC(=O)[C@@H]2CC(=O)CCN2C(=O)[C@H](Cc2ccccc2)N(C)C(=O)[C@@H]2CCCN2C1=O | inactive | inactive | inactive | inactive | inactive | inactive | inactive | inactive | inactive | inactive |  | inactive | inactive | inactive | inactive | inactive | inactive | inactive | inactive
8 | COc1ccc2c(c1)N(C[C@H](C)CN(C)C)c1ccccc1S2 | inactive | inactive | inactive | inactive | inactive | inactive | inactive | inactive | inactive | inactive | 11400 nM (active) |  |  | inactive | 11400 nM (active) |  |  |  | 
9 | CC(=O)Nc1ccc(NC(=S)NC(=O)c2ccc(C(C)(C)C)cc2)cc1 | inactive | inactive | inactive | inactive | inactive | inactive | inactive | inactive | inactive | inactive | 2660 nM (active) |  | inactive | inactive | 2660 nM (active) |  |  |  | 
10 | CNCC(O)c1ccc(OC(=O)C(C)(C)C)c(OC(=O)C(C)(C)C)c1 (stereo not given) | inactive | inactive | inactive | inactive | inactive | inactive | inactive | inactive | inactive | inactive |  |  | inactive | inactive | 12700 nM (active) |  |  |  | 
11 | CO/N=C(\C(=O)N[C@@H]1C(=O)N2C(C(=O)O)=C(CSc3nnnn3C)CS[C@H]12)c1csc(N)n1 | inactive | inactive | inactive | inactive | inactive | inactive | inactive | inactive | inactive | inactive | inactive | inactive | inactive | inactive |  |  |  |  | 
12 | Nc1c(Br)cc(Br)cc1CNC1CCC(O)CC1 (stereo not given) | inactive | inactive | inactive | inactive | inactive | inactive | inactive | inactive | inactive | inactive |  |  | inactive | inactive | inactive | inactive | 4770 nM (active) | 1880 nM (active) | inactive
13 | O=C1NCCN1c1ncc([N+](=O)[O-])s1 | inactive | inactive | inactive | inactive | inactive | inactive | inactive | inactive | inactive | inactive |  | inactive | inactive | inactive | inactive |  |  |  | 
14 | CCOC(=O)O[C@]1(C(=O)COC(=O)CC)CC[C@H]2[C@@H]3CCC4=CC(=O)C=C[C@]4(C)[C@H]3[C@@H](O)C[C@@]21C | inactive | inactive | inactive | inactive | inactive | inactive | inactive | inactive | 28.8 nM (active) | inactive |  |  |  | inactive | inactive | 2040 nM (active) |  | 50.7 nM (active) | inactive
